# High-throughput results from PubChem.
# Compounds with a hit are over-represented: about 1.1% of the library has one in this group of screens.
# TNFa cytotox: toxic to HUVEC cells under TNF alpha stimulation | HUVEC TNFalpha-stimulated, Hoechst cell count, imaging | cell count reduction, % at 2 µM | hit rate 0.17% among 93,000 | AID 848;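 active = cell count reduction exceeding the screen mean by over 5 SD, scaled to untreated wells per plate, cut at about 78% in these data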;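 note: cells counted after 24 h of TNF alpha exposure following the 1 h pretreatment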
# VCAM1 TNFa inh: reduces TNF alpha induced VCAM1 expression in HUVEC; hit rate 0.48% among 95,000; HUVEC TNFa-induced VCAM-1 immunofluorescence, high-content imaging; inhibition, % at 2 µM;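 active = inhibition above the batch mean plus 3 SD, with images confirmed as a hit by eye, cut at about 37% in these data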
# E-sel TNF inh: TNF alpha driven E-selectin expression inhibition. HUVEC TNFa-induced E-selectin immunofluorescence, high content. inhibition, % at 2 µM. hit rate 0.71% among 120,000;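 active = inhibition above the batch mean plus 3 SD, and confirmed as a hit on visual image review, cut at about 43% in these data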
# F-actin modifier: cytoskeleton assembly modification | hit rate 0.18% among 91,000 | HUVEC TNFa F-actin phalloidin imaging, high content | inhibition, % at 2 µM;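 active = inhibition above the batch mean plus 3 SD and confirmed as a hit by visual image inspection, cut at about 30% in these data, passing the limit was not always enough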
# A number is an active result; . = inactive; / = no result shown.
SMILES,TNFa cytotox,VCAM1 TNFa inh,E-sel TNF inh,F-actin modifier
CN1C(=O)N(C)C(=O)C2(Cc3ccccc3N3CCOCC32)C1=O (stereo not drawn),.,66,.,.
COC(=O)C[C@]1(C(=O)OC)CN(C#N)N(c2ccc(Cl)cc2)C12c1ccccc1-c1ccccc12,/,100,89,.
CN1CCc2nc(N)c(C#N)c(-c3ccccc3)c2C1,.,.,.,.
Cn1cccc1/C=C1/C(=O)NC(=O)N(Cc2ccccc2)C1=O,/,/,61,/
CC(=O)NC1CC2CCCC(C1)N2 (stereo not drawn),.,.,.,67
CN1CCc2nc3sc(C#N)c(N)c3c(-c3cccs3)c2C1,.,90,/,.
C=C1C2C[C@H](O)C(C)(C)[C@@]2(O)[C@H](O)C[C@]23C[C@@](C)(O)[C@H](CC[C@H]12)[C@H]3OC(C)=O (stereo partly drawn),/,/,.,/
CCN1CCN(Cc2ccc(C)cc2C)CC1,/,/,.,/
O=C1NC(=O)C2=Cc3ccc(O)cc3OC2(O)N1 (stereo not drawn),/,/,.,/
O=S1(=O)CCN(CCc2c[nH]c3ccccc23)CC1,/,/,100,/
CCOC(=O)C1(CCOc2ccccc2)CCN(Cc2ccc(C)s2)CC1,/,/,.,/
Cc1ccc(C(=O)Nc2ccc(-n3ccnc3P(=O)(O)c3ccccc3)cc2)cc1,.,.,.,.
CCN1CCC2(CC1)NC(CO)(CO)CO2,.,.,.,.
O=C(C1CC(c2ccccc2O)=NO1)N1CCC2(CC1)OCCO2 (stereo not drawn),.,.,.,.
CC(=O)Nc1ccc(OC(=O)N(C)C)cc1,.,.,/,.
O=C(COc1ccccc1)N1CCN(CC(O)COc2ccccc2)CC1 (stereo not drawn),.,.,/,35
CN1C2CCC1/C(=C/c1ccccn1)C(=O)/C2=C\c1ccccn1,/,/,96,/
CCN1CCC2(CCNC2)C1 (stereo not drawn),.,.,98,.
CC(C)C12CN3CCN(CC(C3)/C1=N\O)C2,.,.,.,.
COC(=O)C1=CCCN(C)C1,/,/,.,/
Cc1oc(-c2cccs2)nc1CSCC(=O)N1CCC2(CC1)OCCO2,.,.,67,.
Cc1ccc(N2C(=O)NC(=O)C3(Cc4ccccc4N4CCN(c5ccccc5)CC43)C2=O)cc1 (stereo not drawn),.,.,.,.
CCN1CCN(Cc2ccccc2C)CC1,/,/,95,/
COc1cc2c3c(c1OC)-c1cc(O)ccc1CC3NCC2 (stereo not drawn),.,44,.,.
CCN1CCN(Cc2ccc(C)cc2)CC1,/,/,95,/
O=C(COc1ccc2ccccc2c1)N1CCN(CC2CC3C=CC2C3)CC1 (stereo not drawn),.,.,.,.
COc1ccc(-c2nc(CSCC(=O)N3CCC4(CC3)OCCO4)c(C)o2)cc1OC,.,.,/,/
CN(C)C(=S)SSC(=S)N(C)C,/,/,86,/
CC(C(=O)c1c[nH]c2ccccc12)N1CCSCC1 (stereo not drawn),.,.,/,.
CCOC(=O)N(c1ccccc1)P1(=S)OCCO1,.,.,79,.
